Data on 40 compounds can be found in PubChem BioAssay (NCI).

The structures appear in SMILES notation. This is part of a sample that, as a whole, favours compounds with a hit. Of some 79,000 tested, about 15% had one in any assay. The source made the active and inactive calls. No stated cut-off is given here; in the data, active means growth inhibition above about 70%; inactive means the rest. Where a SMILES comes first, the peptide text is derived from it. [ ]: non-standard residue; d: D form. The star is where a group is joined. ξ: configuration not given here. NMeY = CN[C@@H](Cc1ccc(O)cc1)C(=O)O; Cbz = O=C(OCc1ccccc1)*; ξA = CC(N)C(=O)O

The nature of one experiment: NCI Yeast Anticancer Drug Screen. Data for the sgs1 mgt1 strain (AID 161).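 Further: 0% = growth of cultures given vehicle only.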 To be noted: S. cerevisiae sgs1 mgt1 strain, at 50.0 µM, active compounds read high. In short, it runs like this: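 This yeast growth screen uses a strain with defined DNA-repair lesions; compound-treated growth is compared with vehicle-treated growth.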
On to `CCC(C)CCC(=O)C(C)C=O` (configuration not stated), for which the growth inhibition was 3% (inactive). Same read-out and setting: the value for `O=C(/C(=C/c1ccc(Cl)cc1)c1ccccc1)c1ccccc1` was 6.45% (inactive); that for `O=C(NNC(=S)Nc1ccc(Cl)cc1)C12CC3CC(CC(C3)C1)C2` was -4.15% (inactive).

Turning to `O=c1cc(NCc2c(Cl)cccc2[N+](=O)[O-])[nH]c(=O)[nH]1`, the growth inhibition is 14.7% (inactive). Regarding `OCC1CCCC(n2cnc3c(=S)nc[nH]c32)O1` (configuration not stated), the growth inhibition was -20.2% (inactive). As for `COc1cc(CC2C(=O)OCC2C2(c3ccc4c(c3)OCO4)SCCCS2)cc(OC)c1OC` (configuration not stated), the growth inhibition is 0.15% (inactive). Turning to `COc1ccc(C[C@@H](C(=O)N[C@@H](C)C(N)=O)N(C)C(=O)[C@@H]2CCCN2C(=O)[C@H](CC(C)C)NC(=O)C(C)NC(=O)OCc2ccccc2)cc1` (some centres not stated) (Cbz-[ξA]LP[NMeY](Me)A-NH2), the growth inhibition was -7.95% (inactive). On the same count and under the same terms, the value for `CC1=COC(=O)[C@@H]2[C@@H](C)CC[C@@H]12` was -9.6% (inactive); that for `C=C(C)CC1CC(=O)OC1=O` (configuration not stated) was 13.6% (inactive); that for `CNCCC(C(=O)O)c1ccccc1` (configuration not stated) was 9.15% (inactive). On the same count and under the same terms, under `COc1ccc(OC)c(-c2nc3ccccc3c(=O)[nH]2)c1` stands 3.35% (inactive). The same measure, in the same setting: the value for `Nc1ccc2c(c1)NCC2` was -17.1% (inactive); that for `CSc1[nH]c2ncnc(Cl)c2c1C#N` was 15.9% (inactive); that for `COc1ccc(Nc2nc(C#N)c(N)s2)cc1` was -0.15% (inactive).

Take `OC12CC/C(=N/OCc3ccccc3)CC1c1ccccc12` (configuration not stated): the growth inhibition is -29.8% (inactive). Still for that read-out and setting: the value for `O=C(O)c1ccccc1C(=O)OCc1ccccc1` was 6.25% (inactive); that for `O=C(CCl)OCC(CCl)OC(=O)CCl` (configuration not stated) was 37.1% (inactive); that for `Cn1cnc2c(Cl)ncnc21` was -20.9% (inactive). Same read-out and setting: the value for `CC1CCCC(C(O)(C(=O)O)C2CCCCC2)C1` (configuration not stated) was 22.4% (inactive); that for `CC(C(=O)O)C(C)C(=O)Nc1ccccc1` (configuration not stated) was 11.1% (inactive). In the case of `COC(=O)C(=O)C1(c2ccccc2)CCCC(CN(C)C)=C1O` (configuration not stated), the growth inhibition was 2.65% (inactive). On the same count and under the same terms, under `[Cl][Bi]([O]c1ccccn1)[O]c1ccccn1` stands -13.4% (inactive).

Another experiment in a line: NCI Yeast Anticancer Drug Screen. Data for the cln2 rad14 strain (AID 165).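 Further: 0% = growth equal to vehicle treated cultures.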 The following applies: S. cerevisiae cln2 rad14 strain, at 50.0 µM, active compounds read high. The method, boiled down: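 Strain: cln2 rad14 yeast, altered in cell cycle control and DNA damage repair. Read-out: growth inhibition vs vehicle.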
For `Oc1cccc(NCNC2Nc3ccccc3N2)c1`, the growth inhibition was -11.1% (inactive). For `CCCCCCC1CCC(=O)CC1`, the growth inhibition was -10.1% (inactive). As for `CCOS(=O)(=O)CC(C)C(C)C` (configuration not stated), the growth inhibition is -18.1% (inactive). Turning to `O=c1[nH]/c(=C/c2ccc3c(c2)OCO3)c(=O)[nH]/c1=C/c1ccc2c(c1)OCO2`, the growth inhibition is -13% (inactive). The same measure, in the same setting: under `Nc1nc(C(=O)O)c(N=Nc2ccccc2)c(=O)[nH]1` stands 24.4% (inactive); under `COc1ccc2c(c1)CCC1=C2CC2C(=O)C1(C)CCC2(C)OC(C)=O` (configuration not stated), -40.5% (inactive); under `COc1ccc(-c2cc(=O)c3cc(C)c(C)c(C#N)c3o2)cc1`, -17.5% (inactive). On the same count and under the same terms, under `CCC(C(=O)O)C(=O)O` stands 14.3% (inactive); under `O=C(Nc1cc(C(F)(F)F)ccc1Cl)c1ccccc1F`, -9.15% (inactive); under `Nc1nc(-c2ccccc2)cc(-c2cc(Cl)ccc2O)n1`, 20.5% (inactive). Take `O=C1NC(Cc2ccc(O)cc2)C(=O)N1c1ccccc1O` (configuration not stated): the growth inhibition is 2.5% (inactive). Consider `CC1=NN(C(=O)c2ccc(Cl)cc2)C(=O)/C1=C/c1ccco1`, for which the growth inhibition is 9.25% (inactive). Take `CC1CCC2C(C)C3C(CC4C5CC=C6CC(O)CCC6(C)C5CCC43C=O)N2C1` (configuration not stated): the growth inhibition was 16.6% (inactive). The same measure, in the same setting: the value for `ClC(c1ccccc1)c1cccc2ccccc12` (configuration not stated) was 21.5% (inactive).

`O=C(O)CNc1ncnc2[nH]ncc12`: the growth inhibition was 3.8% (inactive). The same measure, in the same setting: under `C=C(CN(CC)CC)C1(c2ccccc2)CC2(CCCC2)C(=O)O1` (configuration not stated) stands 3.6% (inactive); under `CCOC(=O)c1c(C)c2c(n1C)CCC(C(=O)OCC)C2=O` (configuration not stated), 11.4% (inactive).

In the case of `O=C(NNC(O)C(F)(F)F)c1ccccc1` (configuration not stated), the growth inhibition is -35.2% (inactive). Still for that read-out and setting: the value for `CCC(C)CCC(=O)C(C)C=O` (configuration not stated) was -5.9% (inactive); that for `O=C(/C(=C/c1ccc(Cl)cc1)c1ccccc1)c1ccccc1` was 13.9% (inactive); that for `O=C(NNC(=S)Nc1ccc(Cl)cc1)C12CC3CC(CC(C3)C1)C2` was 17.4% (inactive). Still for that read-out and setting: the value for `O=c1cc(NCc2c(Cl)cccc2[N+](=O)[O-])[nH]c(=O)[nH]1` was -7.9% (inactive).

Turning to `OCC1CCCC(n2cnc3c(=S)nc[nH]c32)O1` (configuration not stated), the growth inhibition is -10.7% (inactive).

For `COc1cc(CC2C(=O)OCC2C2(c3ccc4c(c3)OCO4)SCCCS2)cc(OC)c1OC` (configuration not stated), the growth inhibition is 27.5% (inactive). For the compound `COc1ccc(C[C@@H](C(=O)N[C@@H](C)C(N)=O)N(C)C(=O)[C@@H]2CCCN2C(=O)[C@H](CC(C)C)NC(=O)C(C)NC(=O)OCc2ccccc2)cc1` (some centres not stated) (Cbz-[ξA]LP[NMeY](Me)A-NH2), the growth inhibition is -4% (inactive). On to `CC1=COC(=O)[C@@H]2[C@@H](C)CC[C@@H]12`, for which the growth inhibition was 10.3% (inactive). `C=C(C)CC1CC(=O)OC1=O` (configuration not stated): the growth inhibition was -21.9% (inactive). On the same count and under the same terms, the value for `CNCCC(C(=O)O)c1ccccc1` (configuration not stated) was -28.2% (inactive). Same read-out and setting: under `COc1ccc(OC)c(-c2nc3ccccc3c(=O)[nH]2)c1` stands 14.2% (inactive). Still for that read-out and setting: the value for `Nc1ccc2c(c1)NCC2` was 12.1% (inactive). As for `CSc1[nH]c2ncnc(Cl)c2c1C#N`, the growth inhibition is -21.8% (inactive).

As to `COc1ccc(Nc2nc(C#N)c(N)s2)cc1`, the growth inhibition was -0.2% (inactive). On the same count and under the same terms, under `OC12CC/C(=N/OCc3ccccc3)CC1c1ccccc12` (configuration not stated) stands -16% (inactive); under `O=C(O)c1ccccc1C(=O)OCc1ccccc1`, -11.2% (inactive). Same read-out and setting: the value for `O=C(CCl)OCC(CCl)OC(=O)CCl` (configuration not stated) was -15.2% (inactive). `Cn1cnc2c(Cl)ncnc21`: the growth inhibition was -18.4% (inactive).

Consider `CC1CCCC(C(O)(C(=O)O)C2CCCCC2)C1` (configuration not stated), for which the growth inhibition is 13.1% (inactive).

Consider `CC(C(=O)O)C(C)C(=O)Nc1ccccc1` (configuration not stated), for which the growth inhibition was 24.4% (inactive).

In the case of `COC(=O)C(=O)C1(c2ccccc2)CCCC(CN(C)C)=C1O` (configuration not stated), the growth inhibition was -4.95% (inactive). On to `[Cl][Bi]([O]c1ccccn1)[O]c1ccccn1`, for which the growth inhibition was 17.4% (inactive).
